SRC1 TRFRET art = TR-FRET artefact, counter-screen to PPARgamma/SRC-1 agonist assay; TR-FRET detection artefact counter-screen, emission ratio; hits give high values; TR-FRET ratio at 8 µM; 99,000 compounds, 0.34% hits; AID 1051; in the data active means TR-FRET ratio above about 2300
PPARg SRC1 recr = agonists of human PPARgamma SRC-1 coactivator recruitment. 200,000 compounds, 0.41% hits. activation, % at 8 µM. PPARgamma-SRC-1 coactivator recruitment biochemical assay. AID 631. P37231; in the data active means activation above about 19%;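 further: 0% = DMSO and 100% = reference agonist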
Target sequence (P37231 whole entry, looked up): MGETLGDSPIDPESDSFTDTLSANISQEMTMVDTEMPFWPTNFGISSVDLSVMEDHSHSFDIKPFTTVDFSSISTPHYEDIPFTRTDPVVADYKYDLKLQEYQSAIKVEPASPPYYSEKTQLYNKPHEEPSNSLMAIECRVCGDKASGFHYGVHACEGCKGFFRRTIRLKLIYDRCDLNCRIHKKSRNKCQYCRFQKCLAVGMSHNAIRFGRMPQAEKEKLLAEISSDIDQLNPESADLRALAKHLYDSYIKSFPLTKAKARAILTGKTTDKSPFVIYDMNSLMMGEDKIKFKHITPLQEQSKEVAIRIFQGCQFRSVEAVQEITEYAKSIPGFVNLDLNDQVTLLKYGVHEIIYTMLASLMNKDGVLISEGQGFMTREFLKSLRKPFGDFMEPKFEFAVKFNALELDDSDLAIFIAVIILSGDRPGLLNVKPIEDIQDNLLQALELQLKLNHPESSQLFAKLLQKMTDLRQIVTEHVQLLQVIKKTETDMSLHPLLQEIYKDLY
SRC3 TRFRET art = flags TR-FRET format artefacts in PPARgamma SRC-3 recruitment agonist screen. TR-FRET artefact counter-screen, PPARgamma/SRC-3 format; hits give high values. TR-FRET ratio at 8 µM. AID 1048. 99,000 compounds, 0.39% hits; in the data active means TR-FRET ratio above about 2000
TR-FRET SRC-2 ct = flags TR-FRET format artefacts in PPARgamma SRC-2 recruitment agonist screen; AID 1049; TR-FRET ratio at 8 µM; 200,000 compounds, 0.4% hits; TR-FRET artefact counter-screen; hits give high values; in the data active means TR-FRET ratio above about 2000
PPARg SRC3 recr = promotes SRC-3 coactivator recruitment by human PPARgamma; biochemical PPARgamma/SRC-3 coactivator recruitment assay; activation, % at 8 µM; AID 731; 200,000 compounds, 0.26% hits; P37231; in the data active means activation above about 23%;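 further: 0% = DMSO and 100% = reference agonist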
PPARg SRC2 recr = promotes SRC-2 coactivator recruitment by human PPARgamma. P37231. PPARgamma LBD-SRC-2 recruitment, biochemical. activation, % at 8 µM. 200,000 compounds, 0.34% hits;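 further: 0% = vehicle and 100% = reference agonist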
PPARg SRC2 ag = human PPARgamma SRC-2 recruitment agonism, confirmation; shares compounds with PPARg SRC3 recr; biochemical SRC-2 recruitment by PPARgamma; activation, % at 8 µM; 790 compounds, 52% hits; AID 1297;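 further: 0% = vehicle alone and 100% = reference agonist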
PPARg SRC1 conf = human PPARgamma SRC-1 recruitment agonism, confirmation; shares compounds with PPARg SRC3 recr; PPARgamma–SRC-1 coactivator recruitment biochemical assay; 790 compounds, 43% hits; activation, % at 8 µM; AID 1300; in the data active means activation above about 20%;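 further: 0% = vehicle wells and 100% = reference agonist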
PPARg SRC3 conf = human PPARgamma SRC-3 recruitment agonism, confirmation. shares compounds with PPARg SRC3 recr. activation, % at 8 µM. biochemical PPARgamma-SRC-3 coactivator recruitment, agonist mode. 790 compounds, 29% hits; in the data active means activation above about 24%;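 further: 0% = vehicle wells and 100% = reference agonist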
Numbers without * were called inactive; · = not tested or not shown. Only some compounds are listed: those with a hit (about 0.9% of all), similar ones and a draw of the others. Unless noted, no stated cut-off is given here; in the data, active means activation above about 22%; inactive means the rest.

SMILES	SRC1 TRFRET art	PPARg SRC1 recr	SRC3 TRFRET art	TR-FRET SRC-2 ct	PPARg SRC3 recr	PPARg SRC2 recr	PPARg SRC2 ag	PPARg SRC1 conf	PPARg SRC3 conf
Cn1c(=O)cc(SCC(=O)NCCCN2CCOCC2)c2ccc(Cl)cc21	·	60*	·	2615*	83*	65*	47*	31*	32*
O=c1c2cc(N3CCOCC3)ccc2[nH]c(=S)n1Cc1ccc(Cl)cc1	·	-2	·	1524	-6	0	·	·	·
O=c1c(Cl)c(N2CCN(S(=O)(=O)c3ccc(F)cc3)CC2)cnn1-c1cccc(Cl)c1	·	47*	·	1804	45*	5	45*	39*	24*
N#CC(=C=[N-])C1=C(C#N)C(c2ccccc2F)C([n+]2ccccc2)C(O)(C2CC2)N1 (configuration not stated)	·	32*	·	3792*	71*	75*	12	9	10
Cc1cc(Br)c2nc3c(c(C(=O)O)c2c1)CCCCC3	3214*	53*	4157*	4070*	50*	98*	67*	43*	47*
CC(=O)Nc1cccc(NC(=O)c2cc(-c3cccnc3)nc3ccc(Br)cc23)c1	·	-7	·	1508	-12	-5	·	·	·
Cc1cc(=O)[nH]c2c1c(C)nn2C1CCCCC1	·	1	·	1495	9	6	·	·	·
COc1ccccc1/C=C/C(=O)OCc1nc2ccccc2c(=O)[nH]1	1773	2	1595	1513	4	3	·	·	·
Cc1cccc(Nc2nc(-c3ccccc3)c(C(=O)Nc3cccnc3)s2)c1	3448*	29*	3117*	2484*	27*	38*	57*	44*	38*
Cn1c(=O)cc(SCC(=O)NCCCN2CCN(c3ccccc3F)CC2)c2ccccc21	·	90*	·	4083*	125*	92*	52*	34*	36*
CCOC(=O)CSc1cc(=O)n(C)c2cc(Cl)ccc12	·	77*	·	3535*	97*	68*	43*	26*	28*
CCN(CC)c1ccc(C=Nc2ccccc2)c(O)c1	·	-4	·	1517	10	6	·	·	·
COc1ccccc1CNC(=O)CSc1cc(=O)n(C)c2ccccc12	2191	22*	1939	2116*	10	25*	7	9	5
CC[C@@H](C)C(N)c1cn([C@@H](CCC(=O)O)C(=O)N2CCNCC2)nn1 (some centres not stated)	1323	-9	1414	1511	-2	-7	·	·	·
CCn1c(=S)ccc2ccc(OC)cc21	·	21*	·	2084*	40*	39*	9	4	6
COc1cc(NC(C)=O)ccc1-c1cc2ccccc2oc1=O	1840	16	1621	1672	1	12	·	·	·
Cc1cc(C)cc(-n2c3nc4ccccc4nc3c3c(=O)n(Cc4ccco4)cnc32)c1	·	1	·	1412	8	7	·	·	·
COc1cc(C2C(C(=O)c3ccc(C)o3)=C(O)C(=O)N2c2cc(C)on2)ccc1O (configuration not stated)	·	8	·	1751	3	5	·	·	·
Clc1ccc(-c2nnc3sc(-c4ccc(Br)o4)nn23)c(Cl)c1	·	6	·	1760	21	23*	15	10	10
Nc1nc(-c2cccc(NS(=O)(=O)c3ccccc3)c2)cs1	·	-2	·	1634	7	2	·	·	·
CCOC(=O)c1ccc(NC(=O)COc2ccc(S(=O)(=O)NC(C)(C)C)cc2)cc1	·	-6	·	1424	0	-4	·	·	·
CCOC(=O)/C(C#N)=C\c1ccc(CC)s1	·	-4	·	1512	-9	-4	·	·	·
COc1ccc(Nc2nc(N)nc(CN3CCN(c4ccc(F)cc4)CC3)n2)cc1	2427*	24*	1573	1746	5	10	5	3	3
O=C(CSc1nnc(-c2ccco2)n1-c1ccccc1)N1CCc2ccccc21	·	13	·	1562	6	2	·	·	·
CN(CCC#N)C(=O)COC(=O)c1c2c(nc3ccccc13)/C(=C/c1ccco1)CC2	1911	5	1680	1593	3	5	·	·	·
SMILES	SRC1 TRFRET art	PPARg SRC1 recr	SRC3 TRFRET art	TR-FRET SRC-2 ct	PPARg SRC3 recr	PPARg SRC2 recr	PPARg SRC2 ag	PPARg SRC1 conf	PPARg SRC3 conf
CC(=O)Nc1cccc(Oc2ccc(-c3noc(C)n3)cc2)c1	·	2	·	1583	7	2	·	·	·
O=S(=O)(Nc1nccs1)c1ccc(Cl)cc1	·	1	·	1519	2	12	·	·	·
COc1cc(/C=C/C(=O)Nc2nc3ccc(S(=O)(=O)NC(C)C)cc3s2)cc(OC)c1OC	1944	14	1648	1783	1	23*	2	-1	-1
O=C(C1=C(O)C(=O)N(CCCN2CCOCC2)C1c1ccncc1)c1cc2ccccc2o1 (configuration not stated)	2425*	23*	2068*	1889	7	21	25*	16	16
Cc1ccc(-c2n[nH]c(=S)n2C)cc1Cl	2034	26*	1766	1847	6	15	10	9	10
S=c1[nH]ncn2c1cc1oc3ccccc3c12	2955*	31*	2852*	2319*	28*	37*	5	-2	4
CS(=O)(=O)Nc1ccc(-c2n[nH]c(=S)n2-c2ccccc2)cc1	·	19*	·	1649	11	14	19	13	12
Cn1c(=O)cc(SCC(=O)NCc2ccc(F)cc2)c2ccccc21	2122	25*	2264*	2135*	16	18	22*	18	15
CCOC(=O)c1ccc(NC(=O)CCc2nc(-c3ccc(Cl)cc3)no2)cc1	·	2	·	1790	-12	1	·	·	·
O=C(O)Cc1ccc(C(=O)c2ccc(Cl)cc2Cl)s1	2208	0	1693	1896	0	7	·	·	·
Cc1ccc(C2C(C(=O)c3cccs3)=C(O)C(=O)N2c2nnc(C)s2)cc1 (configuration not stated)	2419*	23*	2078*	2089*	7	12	20	17	14
CCN(CC)CCN(C)C1CCC(c2ccccc2)CC1 (configuration not stated)	1630	3	1501	1481	-1	-2	·	·	·
COC(=O)c1ccc2c(=O)n(-c3ccccc3)c(=S)[nH]c2c1	1949	1	1579	1472	0	0	·	·	·
Fc1cccc(CSc2ncnc3c2oc2ccccc23)c1	·	36*	·	2464*	42*	45*	39*	27*	27*
CC(=O)C1=C(O)C(=O)N(c2nccs2)C1c1ccccc1 (configuration not stated)	·	10	·	1601	16	27*	22*	16	13
Cc1ccc(-c2nc3ccccc3c(=O)n2CCCN2CCOCC2)cc1	·	13	·	1786	9	8	·	·	·

Source: PubChem (The Scripps Research Institute Molecular Screening Center)
